Holding throughout (assay): DAPPL (digital affinity profiling via proximity ligation, sequencing); 10 mM Tris-HCl pH 7.5, 50 mM NaCl, 1 mM DTT, 4% glycerol, room temperature, 30 min; GST-TFs on glutathione beads, 16-mer random dsDNA library, 0.1% formaldehyde crosslink after washing; high values mean tight binding
The target of one assay is T1, FEV (Homo sapiens, UniProt Q99581 1-238).
T1 sequence: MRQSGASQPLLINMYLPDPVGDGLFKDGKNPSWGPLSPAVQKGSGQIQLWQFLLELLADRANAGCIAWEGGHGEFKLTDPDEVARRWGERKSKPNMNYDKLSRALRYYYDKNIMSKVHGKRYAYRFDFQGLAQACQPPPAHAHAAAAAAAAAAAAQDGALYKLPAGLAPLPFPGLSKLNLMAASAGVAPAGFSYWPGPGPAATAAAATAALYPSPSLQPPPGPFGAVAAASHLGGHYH
The conditions noted are these: protein: recombinant; tags: N-terminal GST; dsDNA, one strand shown. A digest of the protocol: (§1)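 Human transcription factors were made in yeast as GST fusions, captured on glutathione beads and barcoded with DNA. With a tag-only sample included, the pool was incubated with 200 nmole of a random double-stranded 16-mer DNA library in Tris/NaCl/DTT/glycerol buffer at room temperature for 30 min, then crosslinked with 0.1% formaldehyde after washing, ligated by proximity, amplified and sequenced. For binding signal, each hexamer's read frequency for a factor is divided by its frequency for the tag-only sample.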

The target of the next assay is ETV5 (Homo sapiens, UniProt P41161 1-510). The conditions noted are these: protein: recombinant; tags: N-terminal GST; dsDNA, one strand shown. A digest of the protocol: as §1
Chain of ETV5 (P41161 whole entry): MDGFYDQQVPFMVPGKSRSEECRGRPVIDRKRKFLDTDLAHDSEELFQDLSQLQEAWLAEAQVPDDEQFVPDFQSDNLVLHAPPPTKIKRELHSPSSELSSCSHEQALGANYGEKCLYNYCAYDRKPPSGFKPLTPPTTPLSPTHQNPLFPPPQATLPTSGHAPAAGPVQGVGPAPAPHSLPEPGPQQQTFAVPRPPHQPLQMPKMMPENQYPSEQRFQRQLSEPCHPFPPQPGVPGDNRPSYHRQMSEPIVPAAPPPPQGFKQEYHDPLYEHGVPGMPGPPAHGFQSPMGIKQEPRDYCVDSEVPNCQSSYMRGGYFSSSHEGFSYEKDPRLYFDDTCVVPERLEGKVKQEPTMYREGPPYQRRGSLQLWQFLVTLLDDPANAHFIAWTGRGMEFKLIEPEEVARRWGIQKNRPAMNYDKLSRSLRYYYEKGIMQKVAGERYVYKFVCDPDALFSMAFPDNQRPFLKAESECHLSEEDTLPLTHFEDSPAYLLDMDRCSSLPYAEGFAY
A further assay concerns the target HSF1 (Homo sapiens, UniProt Q00613 1-529). As to conditions: protein: recombinant; tags: N-terminal GST; chain copies: 3; dsDNA, one strand shown. A digest of the protocol: as §1
In a further assay the target is T2, SPIC (Homo sapiens, UniProt Q8N5J4 1-248).
T2 sequence: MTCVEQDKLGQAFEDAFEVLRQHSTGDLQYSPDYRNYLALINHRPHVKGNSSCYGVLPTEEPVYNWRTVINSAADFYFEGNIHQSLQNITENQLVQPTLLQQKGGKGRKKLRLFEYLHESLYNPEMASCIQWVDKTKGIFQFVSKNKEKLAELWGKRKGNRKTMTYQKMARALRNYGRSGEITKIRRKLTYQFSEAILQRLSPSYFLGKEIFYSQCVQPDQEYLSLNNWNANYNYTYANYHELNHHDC
The conditions noted are these: protein: recombinant; tags: N-terminal GST; dsDNA, one strand shown. In outline: as §1

The next assay concerns the target ELF4 (Homo sapiens, UniProt Q99607 1-663). The conditions noted are these: protein: recombinant; tags: N-terminal GST; dsDNA, one strand shown. A digest of the protocol: as §1
Another assay deals with T3, ELK4 (Homo sapiens, UniProt P28324-2 1-405).
T3 sequence: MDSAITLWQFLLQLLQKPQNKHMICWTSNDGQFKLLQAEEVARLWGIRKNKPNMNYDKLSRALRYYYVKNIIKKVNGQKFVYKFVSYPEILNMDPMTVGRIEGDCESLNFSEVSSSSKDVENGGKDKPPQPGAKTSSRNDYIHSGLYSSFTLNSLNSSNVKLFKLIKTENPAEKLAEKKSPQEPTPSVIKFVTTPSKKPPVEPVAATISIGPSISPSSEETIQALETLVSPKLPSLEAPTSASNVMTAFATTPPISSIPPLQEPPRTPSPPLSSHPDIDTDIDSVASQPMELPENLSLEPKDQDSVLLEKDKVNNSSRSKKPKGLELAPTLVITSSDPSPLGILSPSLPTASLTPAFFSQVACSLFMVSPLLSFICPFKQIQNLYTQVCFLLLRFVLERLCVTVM
The conditions noted are these: protein: recombinant; tags: N-terminal GST; dsDNA, one strand shown. A digest of the protocol: as §1

The target of the next assay is T4, ETV2 (Homo sapiens, UniProt O00321 1-342).
T4 sequence: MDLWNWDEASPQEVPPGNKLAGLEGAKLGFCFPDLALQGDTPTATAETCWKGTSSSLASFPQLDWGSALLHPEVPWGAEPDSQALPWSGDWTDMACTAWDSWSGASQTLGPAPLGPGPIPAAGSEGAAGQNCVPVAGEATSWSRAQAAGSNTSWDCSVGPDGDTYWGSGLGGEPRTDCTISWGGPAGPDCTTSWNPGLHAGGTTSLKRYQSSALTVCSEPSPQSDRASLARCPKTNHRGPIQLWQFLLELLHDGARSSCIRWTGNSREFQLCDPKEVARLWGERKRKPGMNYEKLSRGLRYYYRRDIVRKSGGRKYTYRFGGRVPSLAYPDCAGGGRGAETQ
As to conditions: protein: recombinant; tags: N-terminal GST; dsDNA, one strand shown. In outline:
as §1

The next assay concerns the target T5, ELF3 (Homo sapiens, UniProt P78545 1-371).
T5 sequence: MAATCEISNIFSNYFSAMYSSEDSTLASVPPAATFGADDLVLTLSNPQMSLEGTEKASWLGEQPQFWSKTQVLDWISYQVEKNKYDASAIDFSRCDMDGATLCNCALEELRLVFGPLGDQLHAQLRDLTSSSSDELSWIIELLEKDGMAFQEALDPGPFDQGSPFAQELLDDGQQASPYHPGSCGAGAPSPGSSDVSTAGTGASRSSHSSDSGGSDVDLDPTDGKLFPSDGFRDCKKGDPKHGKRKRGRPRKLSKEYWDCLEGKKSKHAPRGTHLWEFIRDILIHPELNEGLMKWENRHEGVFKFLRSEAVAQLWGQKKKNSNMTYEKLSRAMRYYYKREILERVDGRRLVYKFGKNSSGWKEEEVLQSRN
As to conditions: protein: recombinant; tags: N-terminal GST; dsDNA, one strand shown. A digest of the protocol:
as §1

The target in a further assay is CRX (Homo sapiens, UniProt O43186 1-299). As to conditions: protein: recombinant; tags: N-terminal GST; dsDNA, one strand shown. In outline:
as §1

The target of the next assay is ETV1 (Homo sapiens, UniProt P50549 1-477). As to conditions: protein: recombinant; tags: N-terminal GST; dsDNA, one strand shown. A digest of the protocol: as §1
Chain of ETV1 (P50549 whole entry): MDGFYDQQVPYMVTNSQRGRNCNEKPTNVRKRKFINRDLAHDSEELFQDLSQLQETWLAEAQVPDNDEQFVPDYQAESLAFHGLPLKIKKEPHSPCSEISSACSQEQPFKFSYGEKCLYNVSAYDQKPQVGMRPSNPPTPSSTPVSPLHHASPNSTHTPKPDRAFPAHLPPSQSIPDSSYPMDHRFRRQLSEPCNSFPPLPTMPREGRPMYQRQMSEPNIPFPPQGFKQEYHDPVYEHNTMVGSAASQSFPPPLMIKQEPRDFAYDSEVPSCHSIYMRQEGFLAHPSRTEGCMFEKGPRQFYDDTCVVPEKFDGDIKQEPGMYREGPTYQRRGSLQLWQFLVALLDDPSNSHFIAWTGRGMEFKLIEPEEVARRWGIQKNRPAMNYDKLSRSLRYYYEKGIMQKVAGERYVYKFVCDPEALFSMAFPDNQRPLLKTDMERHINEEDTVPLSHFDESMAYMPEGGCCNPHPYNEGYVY
A further assay concerns the target T6, ERF (Homo sapiens, UniProt P50548 1-548).
T6 sequence: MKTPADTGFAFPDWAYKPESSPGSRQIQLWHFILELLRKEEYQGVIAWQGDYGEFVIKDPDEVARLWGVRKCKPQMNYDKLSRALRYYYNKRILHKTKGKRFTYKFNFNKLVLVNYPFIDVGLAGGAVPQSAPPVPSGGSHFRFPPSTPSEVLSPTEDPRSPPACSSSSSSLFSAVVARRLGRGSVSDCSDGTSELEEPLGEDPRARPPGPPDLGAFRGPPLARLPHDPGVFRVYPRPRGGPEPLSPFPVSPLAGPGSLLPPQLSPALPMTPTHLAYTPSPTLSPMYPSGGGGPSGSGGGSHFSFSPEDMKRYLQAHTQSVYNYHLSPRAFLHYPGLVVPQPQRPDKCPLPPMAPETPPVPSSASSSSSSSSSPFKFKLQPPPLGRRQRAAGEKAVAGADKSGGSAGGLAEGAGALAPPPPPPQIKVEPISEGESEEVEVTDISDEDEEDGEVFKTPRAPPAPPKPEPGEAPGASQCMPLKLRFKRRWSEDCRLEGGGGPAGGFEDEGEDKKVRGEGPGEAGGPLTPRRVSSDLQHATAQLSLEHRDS
As to conditions: protein: recombinant; tags: N-terminal GST; dsDNA, one strand shown. A digest of the protocol:
as §1

For a further assay, the target named is T7, ETV3L (Homo sapiens, UniProt Q6ZN32 1-361).
T7 sequence: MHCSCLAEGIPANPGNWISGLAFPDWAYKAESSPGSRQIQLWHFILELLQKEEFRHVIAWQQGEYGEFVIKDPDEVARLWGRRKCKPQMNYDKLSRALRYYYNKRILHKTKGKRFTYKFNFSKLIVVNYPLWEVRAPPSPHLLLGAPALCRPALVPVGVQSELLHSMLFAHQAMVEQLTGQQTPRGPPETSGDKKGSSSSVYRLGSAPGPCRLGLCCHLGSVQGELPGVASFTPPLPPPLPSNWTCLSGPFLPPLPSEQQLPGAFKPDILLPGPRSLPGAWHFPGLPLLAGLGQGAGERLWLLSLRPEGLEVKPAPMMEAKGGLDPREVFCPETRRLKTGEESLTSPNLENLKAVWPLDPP
As to conditions: protein: recombinant; tags: N-terminal GST; dsDNA, one strand shown. A digest of the protocol: as §1

The target of the next assay is T8, ETS2 (Homo sapiens, UniProt P15036 1-469).
T8 sequence: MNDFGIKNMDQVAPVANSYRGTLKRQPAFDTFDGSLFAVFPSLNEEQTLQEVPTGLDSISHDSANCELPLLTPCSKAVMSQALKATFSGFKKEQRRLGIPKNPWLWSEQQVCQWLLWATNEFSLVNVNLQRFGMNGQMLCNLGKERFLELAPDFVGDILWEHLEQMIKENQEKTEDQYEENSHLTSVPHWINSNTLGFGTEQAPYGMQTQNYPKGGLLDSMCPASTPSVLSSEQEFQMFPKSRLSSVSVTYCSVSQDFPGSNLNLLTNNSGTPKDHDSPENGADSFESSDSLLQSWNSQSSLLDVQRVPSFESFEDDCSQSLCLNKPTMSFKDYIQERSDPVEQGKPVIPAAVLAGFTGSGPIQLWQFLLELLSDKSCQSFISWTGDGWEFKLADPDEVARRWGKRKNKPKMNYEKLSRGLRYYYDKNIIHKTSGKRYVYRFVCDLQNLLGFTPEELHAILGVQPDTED
The conditions noted are these: protein: recombinant; tags: N-terminal GST; dsDNA, one strand shown. In outline:
as §1

The next assay concerns the target T9, SPDEF (Homo sapiens, UniProt O95238 1-335).
T9 sequence: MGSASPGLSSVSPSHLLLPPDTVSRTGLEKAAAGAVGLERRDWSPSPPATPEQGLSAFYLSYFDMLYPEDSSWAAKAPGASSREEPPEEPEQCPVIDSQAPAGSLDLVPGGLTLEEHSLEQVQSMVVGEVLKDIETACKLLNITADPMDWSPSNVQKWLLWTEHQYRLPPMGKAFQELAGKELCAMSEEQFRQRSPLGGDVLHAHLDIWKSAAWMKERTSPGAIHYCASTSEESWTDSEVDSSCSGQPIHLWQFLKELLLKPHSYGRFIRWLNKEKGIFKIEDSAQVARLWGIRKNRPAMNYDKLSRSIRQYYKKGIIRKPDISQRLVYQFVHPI
The conditions noted are these: protein: recombinant; tags: N-terminal GST; dsDNA, one strand shown. A digest of the protocol:
as §1

The next assay addresses T10, ETV7 (Homo sapiens, UniProt Q9Y603 1-341).
T10 sequence: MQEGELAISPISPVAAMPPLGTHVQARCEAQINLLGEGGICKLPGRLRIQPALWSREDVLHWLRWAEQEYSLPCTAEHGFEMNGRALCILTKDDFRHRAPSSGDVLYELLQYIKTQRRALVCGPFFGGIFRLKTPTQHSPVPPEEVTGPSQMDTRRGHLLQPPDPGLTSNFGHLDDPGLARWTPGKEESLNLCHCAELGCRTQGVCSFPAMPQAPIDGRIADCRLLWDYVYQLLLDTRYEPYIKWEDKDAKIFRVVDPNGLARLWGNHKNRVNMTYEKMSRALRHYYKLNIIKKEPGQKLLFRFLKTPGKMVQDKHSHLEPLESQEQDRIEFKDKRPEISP
As to conditions: protein: recombinant; tags: N-terminal GST; dsDNA, one strand shown. A digest of the protocol:
as §1

The target of a further assay is T11, ELF5 (Homo sapiens, UniProt Q9UKW6-2 1-255).
T11 sequence: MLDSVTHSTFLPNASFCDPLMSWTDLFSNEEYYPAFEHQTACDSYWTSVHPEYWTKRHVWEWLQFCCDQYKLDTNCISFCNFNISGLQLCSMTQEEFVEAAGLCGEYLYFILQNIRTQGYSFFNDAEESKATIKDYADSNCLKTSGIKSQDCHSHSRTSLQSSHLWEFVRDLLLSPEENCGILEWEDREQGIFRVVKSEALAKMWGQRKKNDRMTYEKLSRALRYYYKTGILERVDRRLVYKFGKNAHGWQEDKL
As to conditions: protein: recombinant; tags: N-terminal GST; dsDNA, one strand shown. A digest of the protocol:
as §1

A further assay concerns the target T12, ETV3 (Homo sapiens, UniProt P41162-2 1-143).
T12 sequence: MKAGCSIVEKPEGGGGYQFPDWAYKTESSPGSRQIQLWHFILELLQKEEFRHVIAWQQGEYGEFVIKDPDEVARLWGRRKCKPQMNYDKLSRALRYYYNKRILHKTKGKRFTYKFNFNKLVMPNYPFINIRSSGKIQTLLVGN
As to conditions: protein: recombinant; tags: N-terminal GST; dsDNA, one strand shown. A digest of the protocol: as §1

The next assay deals with ETV6 (Homo sapiens, UniProt P41212 1-452). The conditions noted are these: protein: recombinant; tags: N-terminal GST; dsDNA, one strand shown. In outline:
as §1

These results are taken from PMC7862700, “An all-to-all approach to the identification of sequence-specific readers for epigenetic DNA modifications on cytosine”.

Chain of ELF4 (Q99607 whole entry): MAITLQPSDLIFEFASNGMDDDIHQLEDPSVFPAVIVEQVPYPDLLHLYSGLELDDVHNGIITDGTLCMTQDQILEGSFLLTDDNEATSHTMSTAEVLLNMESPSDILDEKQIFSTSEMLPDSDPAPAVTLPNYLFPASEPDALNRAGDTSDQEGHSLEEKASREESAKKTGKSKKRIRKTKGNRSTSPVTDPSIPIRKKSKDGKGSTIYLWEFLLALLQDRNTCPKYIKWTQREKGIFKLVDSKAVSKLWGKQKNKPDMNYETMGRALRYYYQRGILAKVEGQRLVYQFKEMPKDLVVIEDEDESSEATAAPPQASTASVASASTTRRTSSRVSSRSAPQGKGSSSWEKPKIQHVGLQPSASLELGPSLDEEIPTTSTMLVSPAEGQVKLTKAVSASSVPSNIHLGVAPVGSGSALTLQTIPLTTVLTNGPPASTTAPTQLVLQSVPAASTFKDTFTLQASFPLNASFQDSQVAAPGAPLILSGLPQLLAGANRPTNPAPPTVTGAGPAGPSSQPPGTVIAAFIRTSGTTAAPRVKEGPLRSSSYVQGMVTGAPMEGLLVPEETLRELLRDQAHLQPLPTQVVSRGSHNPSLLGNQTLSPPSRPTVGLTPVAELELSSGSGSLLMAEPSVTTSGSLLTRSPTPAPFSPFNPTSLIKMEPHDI
Chain of CRX (O43186 whole entry): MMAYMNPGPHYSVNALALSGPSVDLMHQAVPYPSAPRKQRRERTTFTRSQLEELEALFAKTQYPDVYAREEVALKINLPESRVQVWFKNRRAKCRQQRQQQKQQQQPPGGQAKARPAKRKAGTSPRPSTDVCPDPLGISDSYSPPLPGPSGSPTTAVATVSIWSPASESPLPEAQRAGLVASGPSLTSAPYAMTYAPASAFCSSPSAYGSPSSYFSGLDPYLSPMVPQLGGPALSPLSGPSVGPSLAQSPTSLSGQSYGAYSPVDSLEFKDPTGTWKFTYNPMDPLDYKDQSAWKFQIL
Chain of HSF1 (Q00613 whole entry): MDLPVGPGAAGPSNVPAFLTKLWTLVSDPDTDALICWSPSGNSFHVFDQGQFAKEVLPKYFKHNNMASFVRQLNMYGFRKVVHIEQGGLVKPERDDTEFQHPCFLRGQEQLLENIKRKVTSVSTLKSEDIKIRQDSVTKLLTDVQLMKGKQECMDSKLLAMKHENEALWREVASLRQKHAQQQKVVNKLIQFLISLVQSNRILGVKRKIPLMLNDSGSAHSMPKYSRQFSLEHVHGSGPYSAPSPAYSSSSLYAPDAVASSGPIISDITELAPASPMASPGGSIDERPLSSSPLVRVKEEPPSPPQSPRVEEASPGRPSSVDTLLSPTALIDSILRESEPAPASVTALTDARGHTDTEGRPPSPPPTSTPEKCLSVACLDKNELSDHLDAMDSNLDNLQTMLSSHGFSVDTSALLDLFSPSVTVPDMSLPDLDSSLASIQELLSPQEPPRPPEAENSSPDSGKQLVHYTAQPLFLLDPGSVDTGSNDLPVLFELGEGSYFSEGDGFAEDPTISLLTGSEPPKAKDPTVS
Chain of ETV6 (P41212 whole entry): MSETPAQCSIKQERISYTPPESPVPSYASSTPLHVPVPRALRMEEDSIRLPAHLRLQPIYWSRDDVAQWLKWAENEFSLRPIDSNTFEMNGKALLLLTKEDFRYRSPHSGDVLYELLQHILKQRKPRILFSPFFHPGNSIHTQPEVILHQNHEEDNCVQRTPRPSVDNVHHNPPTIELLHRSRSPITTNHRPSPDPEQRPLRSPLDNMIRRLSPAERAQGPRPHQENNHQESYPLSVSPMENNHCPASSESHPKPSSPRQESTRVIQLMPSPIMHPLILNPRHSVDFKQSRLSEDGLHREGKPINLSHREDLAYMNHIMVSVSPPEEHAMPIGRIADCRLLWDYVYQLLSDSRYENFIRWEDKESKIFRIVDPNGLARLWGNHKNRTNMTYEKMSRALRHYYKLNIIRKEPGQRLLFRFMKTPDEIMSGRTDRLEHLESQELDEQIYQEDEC

For the sequence TGGCTC, the binding signal with FEV was 1.39 fold enrichment (6-mer frequency, TF over GST control); with ETV5 it was 1.3 fold enrichment (6-mer frequency, TF over GST control); with HSF1, 1.36 fold enrichment (6-mer frequency, TF over GST control); with SPIC, 1.46 fold enrichment (6-mer frequency, TF over GST control); in the assay with ELF4, 1.35 fold enrichment (6-mer frequency, TF over GST control); in the assay with ELK4, 1.5 fold enrichment (6-mer frequency, TF over GST control). Besides, the binding signal with ETV2 was 1.61 fold enrichment (6-mer frequency, TF over GST control); with ELF3, 1.44 fold enrichment (6-mer frequency, TF over GST control); in the assay with CRX, 1.3 fold enrichment (6-mer frequency, TF over GST control); in the assay with ETV1, 1.42 fold enrichment (6-mer frequency, TF over GST control); with ERF, 1.31 fold enrichment (6-mer frequency, TF over GST control); with ETV3L it was 1.5 fold enrichment (6-mer frequency, TF over GST control). In addition, the binding signal with ETS2 was 1.23 fold enrichment (6-mer frequency, TF over GST control); in the assay with SPDEF, 1.32 fold enrichment (6-mer frequency, TF over GST control); with ETV7 it was 1.22 fold enrichment (6-mer frequency, TF over GST control); with ELF5, 1.21 fold enrichment (6-mer frequency, TF over GST control); with ETV3 it was 1.44 fold enrichment (6-mer frequency, TF over GST control); with ETV6, 1.36 fold enrichment (6-mer frequency, TF over GST control).
